High-throughput results as filed in PubChem BioAssay.
PLK1 PBD block – inhibitors of human PLK1 polo-box domain binding | P53350 | Plk1 PBD binding of FITC phosphopeptide, fluorescence polarization | Potency, µM, hits mostly inhibitors | 360,000 compounds, 2.8% hits; note: series mostly up to about 57 µM; nearly all actives have a fitted effect of over 65% in size
ALDH1A1 block – inhibitors of human aldehyde dehydrogenase 1A1; P00352; Purified ALDH1A1, NADH fluorescence, propionaldehyde substrate; Potency, µM (titrated, usually from 75.3 µM), most hits filed as inhibitors; 220,000 compounds, 7.3% hits; active = well fitted inhibition curve with a large enough effect, not every such curve was filed as active; inconclusive = small, poorly fitted or top-dose-only effect, or another doubt; inactive = no such curve, though single readings can be large or run the other way
RORg inh – blocks mouse ROR gamma transcriptional activity; Drosophila S2 Gal4-RORgamma UAS-luciferase reporter, 20 h; AID 2551; 310,000 compounds, 5.4% hits; Potency, µM (series often up to 53.6 µM), usual class: inhibitors; P51450; note: nearly all actives have a fitted effect of over 60% in size
Target sequence (P51450 whole entry, looked up, the tested form may be a part): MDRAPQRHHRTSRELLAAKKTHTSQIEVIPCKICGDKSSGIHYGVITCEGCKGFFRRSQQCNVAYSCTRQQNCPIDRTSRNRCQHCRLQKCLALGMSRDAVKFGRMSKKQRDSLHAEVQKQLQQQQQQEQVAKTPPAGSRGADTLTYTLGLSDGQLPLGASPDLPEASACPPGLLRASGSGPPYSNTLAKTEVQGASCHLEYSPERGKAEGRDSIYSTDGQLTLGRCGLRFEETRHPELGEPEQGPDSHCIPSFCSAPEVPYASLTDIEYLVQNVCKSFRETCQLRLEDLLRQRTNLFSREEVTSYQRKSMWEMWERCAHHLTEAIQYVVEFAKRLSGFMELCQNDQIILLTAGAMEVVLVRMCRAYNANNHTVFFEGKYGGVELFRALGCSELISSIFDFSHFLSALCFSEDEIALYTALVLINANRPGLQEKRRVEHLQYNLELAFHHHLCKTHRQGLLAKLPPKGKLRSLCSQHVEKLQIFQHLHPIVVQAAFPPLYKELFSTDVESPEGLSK
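A Gal4/UAS one-hybrid system in insect cells: metallothionein-promoter Gal4–ROR gamma fusion plus Photinus luciferase reporter. Copper sulfate 700 uM final, 20 hr ambient incubation, luminescent detection after 10 min with reagent.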
VP16 counter – Gal4-VP16 reporter inhibition counter-screen. Potency, µM (highest dose often 53.6 µM), most hits filed as inhibitors. 310,000 compounds, 3.5% hits. Drosophila S2 Gal4-VP16 UAS-luciferase, luminescence, 20 h;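 note: Gal4-VP16 expression switched on by copper sulfate through the metallothionein promoter; nearly all actives have a fitted effect of over 50% in size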
Sfp PPTase inh – inhibitors of Bacillus subtilis Sfp phosphopantetheinyl transferase; AID 1490; Potency, µM, hits mostly inhibitors; Biochemical Sfp PPTase activity, qHTS; 310,000 compounds, 3.5% hits;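 note: the enzyme is Sfp with the accession as filed and its product quenches rhodamine fluorescence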
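Compounds were incubated with enzyme (final 15 nM) for 15 min at room temperature before substrate addition started the reaction. Fluorescence at 525 nm excitation, 598 nm emission was recorded immediately and after 30 minutes.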
Hits are given with their value; - = inactive; ? = inconclusive; . = no result given; [ ] = dose if it differs, or a comment. Rows were chosen to be rich in hits. Some 12% of all compounds tested hit in one or more screens of this group. Unless noted, calls come from the whole dose curve; as a rule, active = well fitted curve in the direction sought with a large enough effect; inconclusive = small, poorly fitted or top-dose-only effect, or another doubt; inactive = no such curve, though single readings can be large; an effect the other way counts as inactive or inconclusive.

SMILES	PLK1 PBD block	ALDH1A1 block	RORg inh	VP16 counter	Sfp PPTase inh
Clc1ccccc1Nc1nc(NCC2CC2)nc2ccsc12	-	.	.	.	.
COC(=O)C(CC(=O)c1ccc(Br)cc1)n1nc(C)cc1C (stereo unspecified)	-	.	?	?	50µM
Cc1cc(Cl)c2oc(C(=O)N(C)C3CCOC3)c(C)c2c1 (stereo unspecified)	3.36µM	.	-	-	-
COC(=O)C[C@@H]1CC[C@@H](NC(C)=O)[C@@H](CO)O1	-	.	.	.	.
N#C/C(=C\Nc1ccc2cn[nH]c2c1)c1nc(-c2ccccc2)cs1	-	-	?	?	56µM
COc1ccc(/C(C)=N/NC(=O)CN(c2ccc(OC)cc2)S(=O)(=O)c2ccccc2)cc1	-	.	-	-	-
O=S(=O)(O)c1ccc(SCc2ccccc2)nc1	21µM	.	.	.	.
Cn1c(=O)c(CCc2ccccc2)nc2cnc(OCc3ccccc3)nc21	.	11.2µM	-	-	-
OCC[C@@H]1C[C@H](O)[C@@H](O)[C@]2(CCCO2)O1	-	.	.	.	.
Cc1ccc(S(=O)ONc2cccc(NOS(=O)c3ccc(C)cc3)c2)cc1 (stereo unspecified)	-	.	.	.	.
O=C(NC(=S)NCc1ccc(F)cc1)c1ccccc1	-	?	5.01µM	?	?
COC(=O)CSc1nnc(C2COc3ccccc3O2)n1-c1ccccc1 (stereo unspecified)	-	-	-	-	-
CCOc1cccc(C(=O)Nc2ccc(N3CCCC3)cc2)c1	-	.	?	-	-
CCCOc1ccc(S(=O)(=O)NCCN2CCOCC2)c2ccccc12	-	-	-	-	-
c1cnc2c(-c3ccc4nccn4c3)cccc2c1	-	.	.	.	.
CC[C@H](C)[C@H](NC(=O)[C@H](CO)NC(=O)[C@H](CC(N)=O)NC(=O)[C@H](CC(C)C)NC(=O)[C@H](Cc1ccc(O)cc1)NC(=O)[C@H](CCCCN)NC(=O)[C@H](CCCCN)NC(=O)[C@@H](NC(=O)[C@H](C)NC(=O)[C@H](CCSC)NC(=O)[C@H](CCC(N)=O)NC(=O)[C@H](CCCCN)NC(=O)[C@H](CCCNC(=N)N)NC(=O)[C@H](CC(C)C)NC(=O)[C@H](CCCNC(=N)N)NC(=O)[C@@H](NC(=O)[C@H](Cc1ccc(O)cc1)NC(=O)[C@H](CC(N)=O)NC(=O)[C@H](CC(=O)O)NC(=O)[C@@H](NC(=O)[C@H](Cc1ccccc1)NC(=O)[C@@H](NC(=O)[C@H](C)NC(=O)[C@H](CC(=O)O)NC(=O)[C@H](CO)NC(=O)[C@@H](N)Cc1cnc[nH]1)C(C)C)[C@@H](C)O)[C@@H](C)O)C(C)C)C(=O)N[C@@H](CC(C)C)C(=O)N[C@@H](CC(N)=O)C(N)=O	.	.	-	-	-
Brc1ccc(-c2nc(-c3ccccn3)no2)o1	-	-	?	7.1µM	-
O=C(N/N=C/c1ccc([N+](=O)[O-])o1)c1cc(-c2ccncc2)nc2ccccc12	-	-	-	-	-
Cc1ccc(Nc2nnns2)cc1C	27µM	4µM	?	-	22µM
CC1(C)C[C@@H]1C(=O)N/C(=C\CCCCSC[C@H](N)C(=O)O)C(=O)O	-	.	-	-	79µM
c1cncc(C2SCCCS2)c1	-	.	.	.	.
O=C1NN(c2cccc(Br)c2)C(=O)/C1=C/c1ccc(-c2cc([N+](=O)[O-])ccc2O)o1	19µM	.	-	-	-
Clc1ccc(N2CCN(c3ccnc(Cl)n3)CC2)cc1	-	.	.	.	.
Cc1ccnc(OC(C(=O)O)C(OCc2ccccc2)(c2ccc(F)cc2)c2ccc(F)cc2)n1 (stereo unspecified)	27µM	.	-	-	-
NNc1nc(Nc2ccccc2)nc(N2CCCCC2)n1	-	-	5.01µM	7.08µM	-
SMILES	PLK1 PBD block	ALDH1A1 block	RORg inh	VP16 counter	Sfp PPTase inh
CC(C)C(NC(=O)/C=C/c1cccc([N+](=O)[O-])c1)C(C)C	-	-	?	-	-
CC(C)(C)S(=O)(=O)N1C[C@H]2C(=CC[C@@H]3C(=O)N(c4ccccc4)C(=O)[C@@H]32)[C@H]1CCO	-	.	.	.	.
O=C1C(C2=NC(C(=O)O)C3C(=O)N(c4ccccc4)C(=O)C23)=C(O)c2ccccc21 (stereo unspecified)	-	-	11.2µM	12.6µM	-
CC(C)CNC(=O)c1ccc(C2SCC(=O)N2Cc2ccccc2)cc1 (stereo unspecified)	23.8µM	-	-	-	-
CCCCCCn1c(-c2cccs2)n[nH]c1=S	-	?	2µM	?	-
CC1=NN(C(N)=S)C(=O)C1N=Nc1cccc(Cl)c1C (stereo unspecified)	-	.	0.35µM	1µM	-
O=c1c(O)c(-c2ccccc2)oc2ccccc12	-	-	3.98µM	7.08µM	-
O=C(O)C/C(=C\c1cccc(NC(=O)c2ccccc2Cl)c1)c1nc2ccccc2s1	27µM	.	-	-	-
COc1cc(CNC(=O)c2cc(-c3ccc(F)cc3OC)n[nH]2)cc(OC)c1	-	.	.	.	.
COC(=O)C1=C(C)NC(=O)/C1=C\c1cc(C)n(-c2ccc(F)cc2)c1C	-	-	-	-	35µM
Cc1cccc(NC(=O)c2nc[nH]c2C(=O)N[C@@H](CC(C)C)C(=O)OC(C)(C)C)c1	-	.	5.6µM	10µM	-
COc1ccc(C(=O)Nc2cccc(C(C)=O)c2)c(OC)c1OC	-	?	-	?	-
O=C(COC(=O)COc1ccccc1)Nc1ncc([N+](=O)[O-])s1	17µM	.	.	.	.
COc1ccc([C@H]2C[C@@H](O)[C@H](n3cc(-c4ccc(F)cc4)nn3)CN2C(=O)C2CCCCC2)cc1	-	.	.	.	.
CC(=O)N(C[C@@H](O)CO)c1c(I)c(C(=O)NC[C@@H](O)CO)c(I)c(C(=O)NC[C@@H](O)CO)c1I	.	-	-	-	-
O=[N+]([O-])c1ccc(Nc2nc(NCCO)nc(N3CCCC3)n2)cc1	-	1.58µM	-	-	-
CCC(=O)N1CCN(c2ccc(NC(=S)NC(=O)c3ccc(OC)c([N+](=O)[O-])c3)cc2)CC1	-	11µM	7.1µM	5µM	-
COC(=O)C(C(=O)OC)[C@@H]1O[C@@]23COC=C[C@]2(C)[C@H]3c2ccccc21	.	-	-	-	-
O=C(O)c1ccccc1CC(CCc1ccccc1)C(=O)O (stereo unspecified)	-	.	.	.	.
CCN(CC)C(=S)NC(=O)c1ccc(OC)c(Br)c1	-	?	0.35µM	0.5µM	-
CCOc1ccc(N/C=C/C(=O)c2ccc(C)cc2)c([N+](=O)[O-])c1	-	-	2µM	?	-
CN1CCN(c2ccc(CNC(=O)C3Cc4c(-c5ccc(Cl)cc5)ccnc4O3)cc2)CC1 (stereo unspecified)	-	.	.	.	.
C/C=C\C=C/C(=O)Nc1cccc(C2=NOC3(C2)C[C@@H](C(N)=O)N(C(=O)/C=C/C=C\C)C3)c1 (stereo partly specified)	?	.	-	-	3.5µM
COc1cccc(C(NC(C)=O)c2nc(-c3cccc(C#N)c3)cs2)c1 (stereo unspecified)	-	.	.	.	.
CCOc1ccc(C2C3=C(CCCC3=O)Nc3ccc4ncccc4c32)cc1 (stereo unspecified)	-	.	-	-	-
SMILES	PLK1 PBD block	ALDH1A1 block	RORg inh	VP16 counter	Sfp PPTase inh
CC(C)c1ccc(NC(=O)C2CC2c2ccccc2)cc1 (stereo unspecified)	-	.	?	-	-
CC(C)C[C@H](NC(=O)CNC(=O)[C@H](CCC(N)=O)NC(=O)[C@H](CC(C)C)NC(=O)[C@H](CC(C)C)NC(=O)[C@H](CCCNC(=N)N)NC(=O)[C@H](CCC(N)=O)NC(=O)[C@H](CC(C)C)NC(=O)[C@H](CCCNC(=N)N)NC(=O)[C@H](C)NC(=O)CNC(=O)[C@H](CCC(=O)O)NC(=O)[C@H](CCCNC(=N)N)NC(=O)[C@H](CC(C)C)NC(=O)[C@H](CCCNC(=N)N)NC(=O)[C@H](CO)NC(=O)[C@H](CC(C)C)NC(=O)[C@H](CCC(=O)O)NC(=O)[C@H](CO)NC(=O)[C@@H](NC(=O)[C@H](Cc1ccccc1)NC(=O)[C@@H](NC(=O)CNC(=O)[C@H](CC(=O)O)NC(=O)[C@H](CO)NC(=O)[C@@H](N)Cc1cnc[nH]1)[C@@H](C)O)[C@@H](C)O)C(=O)N[C@H](C(N)=O)C(C)C	.	.	-	-	-
OCCNc1nc(-c2cccnc2)nc2ccccc12	-	25µM	-	-	-
COCCn1cnc2cc(C)c(C)cc21	-	-	?	-	-
COc1ccc(CCN(C)Cc2c(O)ccc3ccccc23)cc1OC	21.2µM	.	-	-	-
O=S(=O)(Nc1ccc(-n2cccc2)cc1)c1ccc(Cl)cc1Cl	-	-	20µM	14µM	-
COc1ccc(NC(=O)c2cc(C3CCCCN3S(=O)(=O)Cc3ccccc3)on2)cn1 (stereo unspecified)	-	.	.	.	.
CN(C)CCCN(C(=O)CCS(=O)(=O)c1ccccc1)c1nc2cc3c(cc2s1)OCO3	?	.	11µM	16µM	-
